# Reference: ChEMBL document CHEMBL3433997, “St. Jude Leishmania screening dataset” (2016)
# Target: Glucose transporter (Leishmania mexicana) (UniProt O61059)
# Assay: ST_JUDE_LEISH: Cytotoxicity at 2uM final concentration against transgenic Leishmania Mexicana promastigotes LmGT2 that are glucose transport deficient and complemented with the L. Mexicana glucose transporter 2. Activity is measured by DNA content using SYBR green in vitro
# Format: functional
row,SMILES,inhibition [%]
1,O=C(Nc1ccc(Cl)c(Cl)c1)Nc1ccc(F)c([N+](=O)[O-])c1,-2.36
2,Cc1cc(-c2ccc(CNCc3ccsc3)cc2)ccc1S(=O)(=O)NCCN1CCCC1,-0.36
3,COc1cc(Nc2nccc(N3CCC(NC(=O)c4cc5ccccc5s4)C3)n2)cc(OC)c1OC (stereo not given),-0.45
4,Cc1cccc(OC2CCN(c3ncc(C(=O)NCCCN4CCCC4=O)cc3Cl)CC2)c1,0.99
5,O=C(Nc1ccc(C(F)(F)F)cc1)c1cc(Br)cnc1NCCCn1ccnc1,-3.55
6,CC(C)c1ccc(S(=O)(=O)N(c2ccc3c(c2)OCO3)C2CCN(Cc3ccccc3)C2)cc1 (stereo not given),0.98
7,Cc1ccc(C(NC(=O)c2ccccc2)c2ccc3cccnc3c2O)cc1 (stereo not given),-0.04
8,O=C(Nc1cccc(CN2CCCN(Cc3ccc(O)cc3)CC2)c1)c1ccc(Cl)c(Cl)c1,5.2
9,Nc1ccc(-c2ccc3ccnc(N)c3c2)cc1,1.39
10,CN1CCN(CCCN(Cc2cccc(-c3cccc(CNC4CCCC4)c3)c2)C(=O)CCC2CCCC2)CC1,0.45
11,Cc1noc(NC(=O)c2sc3ccccc3c2O)c1C,-0.8
12,N=C(N)NN=Cc1c2ccc(Cl)cc2c(Cl)c2ccc(Cl)cc12,61.9
13,O=C(/C=C/c1ccc(Cl)c(Cl)c1)NCCC(CN1CCC(c2c[nH]c3ccccc23)CC1)c1ccccc1 (stereo not given),0.88
14,c1cc(Cc2ccc(Nc3c4ccccc4nc4ccccc34)cc2)cc(Nc2c3ccccc3nc3ccccc23)c1,2.19
15,O=C(N[C@H]1CCN(Cc2ccc(OCCCN3CCCCC3)cc2)C1)c1cc(Cl)cc(Cl)c1,2.29
16,COc1cc(NC(=O)c2sc(-c3ccc(Cl)cc3)cc2Cl)ccc1OCCN1CCCC1,9.29
17,COCCNCc1nc(-c2ccc3c(Nc4ccc(F)c(O)c4)ccnc3c2)cs1,0.42
18,CN1CCN(c2cc(NC(=O)Nc3ccc(-c4ccncc4)c(Cl)c3)ccc2Br)CC1,10.5
19,O=C(Nc1ccc(-c2nc3ccccc3[nH]2)cc1)c1ccc([N+](=O)[O-])s1,3.02
20,Cc1cc(N(C)C)nc(Nc2ccc(NC(=O)Nc3ccccc3)cc2)n1,4.26

row,SMILES,inhibition [%]
1,Cc1ccc(NC(=O)Nc2ccc(Cn3ncc(N4CCCNCC4)c(Cl)c3=O)cc2)cc1,1.32
2,COc1ccc(C(F)(F)F)cc1N1CCN(CCCCNC(=O)c2ccc(NC(=O)c3ccc(Cl)cc3)cc2)CC1,-0.38
3,Cc1ccc2nc(-c3ccc(/C=C/C(=O)NC4CCN(Cc5ccccc5)CC4)cc3)[nH]c2c1C,9.58
4,COc1ccc(C#Cc2ccc(-c3c(C)[nH]c(C)c(Cl)c3=O)cc2)cc1,4.03
5,O=C(NC1CCC(N2CCN(c3cccc4[nH]ccc34)CC2)CC1)c1cc2cccnc2[nH]1 (stereo not given),7.93
6,NC(=O)c1ccccc1OCC(=O)Nc1ccc(-c2cccc(-c3nc4cc(C(F)(F)F)ccc4[nH]3)c2)cc1,3.74
7,COc1ccc(C=CC(=O)NC(=O)c2ccccc2OC(=O)c2ccccc2)cc1OC,1.89
8,Cc1cccc(/C=C/C(=O)NC2CCC(N3CCC(c4ccccc4C)CC3)CC2)c1 (stereo not given),-0.99
9,CCOc1c(Br)cc(C)cc1CNCCCNc1nc2ccccc2[nH]1,1.33
10,CC1(C)N=C(N)N=C(N)N1OCCc1ccc2ccccc2c1,3.22
11,CCCN(CC1CC1)c1nc(C)nc2c(-c3ccccc3)cc(C)cc12,10.1
12,Oc1ccc2c(c1NCC1CCCCC1)CCCC2,1.57
13,CC(C)(CNCc1ccc(F)c(F)c1)c1nc(-c2ccc(Cl)c(O)c2)c(-c2ccncc2)[nH]1,0.94
14,FC(F)(F)c1ccc2[nH]c(-c3ccc(-c4cccc(CNCc5cnn(-c6ccccc6)n5)c4)cc3)nc2c1,-0.02
15,COc1cccc2c(NN=Cc3ccc(Cl)cc3)ccnc12,2.21
16,COc1ccc(CNCc2ccc(-c3cccc(-c4nc5cc(F)ccc5[nH]4)c3)cc2)cc1,-2.49
17,COc1ccc(CNC(=O)C2Cc3ccccc3CN2Cc2ccc3ccccc3c2)cc1 (stereo not given),-0.58
18,O=C(c1ccc([N+](=O)[O-])o1)N1CCN(c2nc3c(Cl)cccc3s2)CC1,4.58
19,Cc1cc(=O)[nH]c(-n2nc(C)cc2NC(=O)CC(c2ccccc2)c2ccccc2)n1,-1.63
20,Cc1cc(=O)[nH]c(-n2nc(C)cc2NC(=O)C(c2ccccc2)c2ccccc2)n1,6.5
